Data reported in PubChem BioAssay AID1159580 (chemical genetic matrix, 2015).
Where “and” joins values, the source holds several entries; their conditions need not be identical. Identical values can stand only once. Screen size: about 5,500 compounds; about 2,000 (36%) were called active. Roughly 18% stayed inconclusive and do not appear here. Rule as the data show it: active = normalized growth mostly below about 0.91 (no sharp cut-off); inconclusive = no clear call, values can overlap the other calls; inactive = mostly above about 0.92. The list shows a part of the results.

Assay: chemical genetic growth profiling, strain panel (AID 1159580);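 also: tested at 20 µM; growth read once vehicle control cultures reached saturation at 30 °C; 1 = growth at the plate median or of vehicle wells; lower values mean less growth of the strain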
Settings: growth OD

Measured: normalized growth

CN1C(C)(C)CCCC1(C)C
inactive: S. cerevisiae deletion strains, locus YAL013W, strain DEP1, hits give low values 1.02 and 1.01 | S. cerevisiae deletion strains, locus YAL040C, strain CLN3, hits give low values 1.07 | S. cerevisiae deletion strains, locus YBR021W, strain FUR4, hits give low values 1.01 | S. cerevisiae deletion strains, locus YBR229C, strain ROT2, hits give low values 1.02 | S. cerevisiae deletion strains, locus YCL029C, strain bik1, hits give low values 0.988 | S. cerevisiae deletion strains, locus YCL061C, strain MRC1 (second series), hits give low values 0.994 | S. cerevisiae deletion strains, locus YDL035C, strain GPR1, hits give low values 1.02 | S. cerevisiae deletion strains, locus YDL074C, strain BRE1, hits give low values 1.06 | S. cerevisiae deletion strains, locus YDL101C, strain DUN1, hits give low values 1.02 | S. cerevisiae deletion strains, locus YDL134C, strain PPH21, hits give low values 1.02 | S. cerevisiae deletion strains, locus YDL185W, strain tfp1, hits give low values 0.993 | S. cerevisiae deletion strains, locus YDL192W, strain arf1, hits give low values 0.978 | S. cerevisiae deletion strains, locus YDR101C, strain arx1, hits give low values 0.969 | S. cerevisiae deletion strains, locus YDR150W, strain NUM1, hits give low values 1.02 and 1 | S. cerevisiae deletion strains, locus YDR162C, strain NBP2, hits give low values 1.04 | S. cerevisiae deletion strains, locus YDR318W, strain mcm21, hits give low values 0.99 | S. cerevisiae deletion strains, locus YDR363W, strain ESC2, hits give low values 0.997 | S. cerevisiae deletion strains, locus YDR388W, hits give low values 0.998 | S. cerevisiae deletion strains, locus YDR502C, strain sam2, hits give low values 1.02 | S. cerevisiae deletion strains, locus YEL061C, strain CIN8, hits give low values 1.02 | S. cerevisiae deletion strains, locus YER002W, strain NOP16, hits give low values 1.02 | S. cerevisiae deletion strains, locus YER110C, hits give low values 0.992 | S. cerevisiae deletion strains, locus YER155C, strain BEM2, hits give low values 1.02 | S. cerevisiae deletion strains, locus YER167W, strain BCK2, hits give low values 1.02 | S. cerevisiae deletion strains, locus YGL078C, strain dbp3, hits give low values 1.01 | S. cerevisiae deletion strains, locus YGL086W, strain mad1, hits give low values 0.996 | S. cerevisiae deletion strains, locus YGL248W, strain PDE1, hits give low values 1.03 | S. cerevisiae deletion strains, locus YGR078C, strain PAC10, hits give low values 1.04 | S. cerevisiae deletion strains, locus YGR135W, strain pre9, hits give low values 1.01 | S. cerevisiae deletion strains, locus YGR229C, strain SMI1, hits give low values 1.03 and 0.995 | S. cerevisiae deletion strains, locus YGR252W, strain gcn5, hits give low values 0.907 | S. cerevisiae deletion strains, locus YHR030C, strain SLT2, hits give low values 1.01 | S. cerevisiae deletion strains, locus YHR079C, strain IRE1 (second series), hits give low values 0.988 | S. cerevisiae deletion strains, locus YHR094C, strain hxt1, hits give low values 1 | S. cerevisiae deletion strains, locus YHR129C, strain ARP1, hits give low values 1.01 | S. cerevisiae deletion strains, locus YHR200W, strain rpn10, hits give low values 0.997 | S. cerevisiae deletion strains, locus YIL066C, strain RNR3, hits give low values 1.03 | S. cerevisiae deletion strains, locus YIL073C, strain SPO22, hits give low values 0.991 | S. cerevisiae deletion strains, locus YIL125W, strain kgd1, hits give low values 1.01 | S. cerevisiae deletion strains, locus YIR030C, strain dcg1, hits give low values 0.999 | S. cerevisiae deletion strains, locus YJL095W, strain BCK1, hits give low values 1.03 | S. cerevisiae deletion strains, locus YJL134W, strain LCB3, hits give low values 1.01 | S. cerevisiae deletion strains, locus YJL168C, strain set2, hits give low values 0.993 | S. cerevisiae deletion strains, locus YJL187C, strain SWE1 (second series), hits give low values 1.04 | S. cerevisiae deletion strains, locus YJR043C, strain POL32, hits give low values 1 | S. cerevisiae deletion strains, locus YJR075W, strain HOC1, hits give low values 1.02 | S. cerevisiae deletion strains, locus YKL009W, strain mrt4, hits give low values 0.962 | S. cerevisiae deletion strains, locus YKL068W, hits give low values 1 | S. cerevisiae deletion strains, locus YKL085W, strain MDH1 (second series), hits give low values 1.01 | S. cerevisiae deletion strains, locus YKL085W, strain MDH1, hits give low values 1.01 | S. cerevisiae deletion strains, locus YKL190W, strain CNB1, hits give low values 1.01 | S. cerevisiae deletion strains, locus YKR001C, strain vps1, hits give low values 0.994 | S. cerevisiae deletion strains, locus YLR039C, strain RIC1, hits give low values 1.03 | S. cerevisiae deletion strains, locus YLR058C, strain SHM2, hits give low values 1.02 | S. cerevisiae deletion strains, locus YLR102C, strain apc9, hits give low values 0.998 | S. cerevisiae deletion strains, locus YLR262C, strain YPT6, hits give low values 1.02 | S. cerevisiae deletion strains, locus YLR268W, strain sec22, hits give low values 1.01 | S. cerevisiae deletion strains, locus YLR330W, strain CHS5, hits give low values 1.01 | S. cerevisiae deletion strains, locus YLR342W, strain FKS1 (second series), hits give low values 0.996 | S. cerevisiae deletion strains, locus YLR371W, strain rom2, hits give low values 0.984 | S. cerevisiae deletion strains, locus YLR418C, strain cdc73, hits give low values 1 | S. cerevisiae deletion strains, locus YML016C, strain PPZ1, hits give low values 1.02 | S. cerevisiae deletion strains, locus YML032C, strain rad52, hits give low values 0.995 | S. cerevisiae deletion strains, locus YML124C, strain tub3, hits give low values 1 | S. cerevisiae deletion strains, locus YMR078C, strain ctf18, hits give low values 0.999 | S. cerevisiae deletion strains, locus YMR223W, strain ubp8, hits give low values 0.983 | S. cerevisiae deletion strains, locus YMR263W, strain SAP30, hits give low values 1.03 | S. cerevisiae deletion strains, locus YMR307W, strain GAS1, hits give low values 1.04 | S. cerevisiae deletion strains, locus YNL067W, strain RPL9B, hits give low values 1.03 | S. cerevisiae deletion strains, locus YNL128W, strain TEP1, hits give low values 1.03 | S. cerevisiae deletion strains, locus YNL153C, strain GIM3, hits give low values 1.04 and 1.01 | S. cerevisiae deletion strains, locus YNL175C, strain NOP13, hits give low values 1 | S. cerevisiae deletion strains, locus YNL197C, strain WHI3, hits give low values 1 | S. cerevisiae deletion strains, locus YNL224C, strain SQS1, hits give low values 1.01 | S. cerevisiae deletion strains, locus YNL233W, strain BNI4, hits give low values 1.04 | S. cerevisiae deletion strains, locus YNL250W, strain rad50, hits give low values 1 | S. cerevisiae deletion strains, locus YNL271C, strain bni1, hits give low values 0.99 | S. cerevisiae deletion strains, locus YNL298W, strain CLA4, hits give low values 0.996 | S. cerevisiae deletion strains, locus YNL307C, strain MCK1, hits give low values 0.993 | S. cerevisiae deletion strains, locus YNL322C, strain KRE1, hits give low values 1.02 | S. cerevisiae deletion strains, locus YNR052C, strain pop2, hits give low values 0.982 | S. cerevisiae deletion strains, locus YOL006C, strain TOP1, hits give low values 1.06 | S. cerevisiae deletion strains, locus YOL012C, strain htz1 1.39 | S. cerevisiae deletion strains, locus YOL147C, strain pex11, hits give low values 0.996 | S. cerevisiae deletion strains, locus YOR061W, strain CKA2, hits give low values 1.01 | S. cerevisiae deletion strains, locus YOR069W, strain VPS5, hits give low values 1.01 | S. cerevisiae deletion strains, locus YOR083W, strain WHI5 (second series), hits give low values 1.02 | S. cerevisiae deletion strains, locus YOR136W, strain idh2, hits give low values 0.987 | S. cerevisiae deletion strains, locus YOR144C, strain elg1, hits give low values 0.99 | S. cerevisiae deletion strains, locus YOR184W, strain ser1, hits give low values 0.962 | S. cerevisiae deletion strains, locus YOR316C, strain cot1, hits give low values 1 | S. cerevisiae deletion strains, locus YPL055C, strain LGE1, hits give low values 1.05 and 1.01 | S. cerevisiae deletion strains, locus YPL241C, strain CIN2, hits give low values 1.02 | S. cerevisiae deletion strains, locus YPR119W, strain clb2, hits give low values 1.01 | S. cerevisiae deletion strains, locus YPR141C, strain kar3, hits give low values 0.994 | S. cerevisiae deletion strains, locus YPR163C, strain tif3, hits give low values 0.998 | S. cerevisiae deletion strains, locus YPR167C, strain met16, hits give low values 0.998 | S. cerevisiae deletion strains, strain wtn01, hits give low values 1.02 | S. cerevisiae strains, strain wild type, hits give low values 1.02
